Assay outcomes (PubChem)
Most compounds without a hit are left out; they make up all but 6.5% or so of the library.
Vaccinia Venus – qHTS for Stage-Specific Inhibitors of Vaccinia Orthopoxvirus: Venus Reporter Primary qHTS. Vaccinia virus Venus reporter expression, fluorescence. Potency, µM (titrated, usually from 36.5 µM), for inactives: top-dose activity change, negative = inhibition, actives largely listed as inhibitors. 330,000 tested, 0.46% active. AID 720580, 2013; calls by dose curve; tested in A549 cells; also: potency is read from the fitted curve at half-maximal effect; nearly all actives have a fitted effect of over 30% in size
Vaccinia mCherry – qHTS for Stage-Specific Inhibitors of Vaccinia Orthopoxvirus: mCherry Reporter Primary qHTS; 310,000 tested, 0.63% active; Vaccinia virus mCherry reporter infection, fluorescence; Potency, µM (doses to about 36.5 µM), for the others: at the highest dose activity change, negative = inhibition, usual class: inhibitors; calls by dose curve; tested in A549 cells; also: potency is read from the fitted curve at half-maximal effect; nearly all actives have a fitted effect of over 35% in size
Marburg entry inh – qHTS for inhibitors of binding or entry into cells for Marburg Virus. Marburg virus pseudotyped entry inhibition, cell reporter. Potency, µM (doses to about 37.8 µM), without a hit: at the highest dose activity change, negative = inhibition, usual class: inhibitors. 300,000 tested, 1.8% active; calls by dose curve; tested in HEK293 cells; also: potency is read from the fitted curve at half-maximal effect
FMDV inh – High Throughput Screening for Foot and Mouth Disease Virus Antivirals; FMDV antiviral cell-based qHTS; Potency, µM (titrated, usually from 57.9 µM), inactives show at the top dose activity change, negative = inhibition, most hits filed as inhibitors; 410,000 tested, 1.2% active; AID 1159524, 2015; calls by dose curve; tested in HEK293T cells; also: read-out not given here; potency is read from the fitted curve at half-maximal effect; nearly all actives have a fitted effect of over 45% in size
HCMV inh – qHTS Assay for inhibitors of the human cytomegalovirus (HCMV) | HFF cells, HCMV-luciferase reporter, 72 h; active compounds read low | activity change, negative = inhibition, % at 57.5 µM | 410,000 tested, 4.5% active | AID 1259415, 2018; in the data active = activity change below about -60%; inconclusive = no clear call, values can overlap the other calls; inactive = above about -39%
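Cell-based, HFFs, 1000 cells/well, 16 h 37C; cpds in DMSO + HCMV-luc, MOI 1 PFU/cell; 72 h 37C; OneGlo luminescence after 5 min RT; norm. to buffer vs Salinomycin 10uM.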
Lassa entry inh – qHTS for Inhibitors of binding or entry into cells for Lassa Virus | Lassa virus pseudotype entry inhibition, cell reporter | 300,000 tested, 1.2% active | AID 540256, 2011 | Potency, µM (highest dose often 37.9 µM), inactives show at the highest dose activity change, negative = inhibition, hits mostly inhibitors; calls by dose curve; tested in HEK293 cells; also: potency is read from the fitted curve at half-maximal effect; nearly all actives have a fitted effect of over 50% in size
An asterisk follows results filed as active; i = inactive; ? = inconclusive; . = not tested or not shown; [ ] = another dose, or the depositor's remark. % is scaled to controls: 0 for no effect and ±100 for the full control effect.

SMILES	Vaccinia Venus	Vaccinia mCherry	Marburg entry inh	FMDV inh	HCMV inh	Lassa entry inh
COC(=O)N1C(=O)[C@](Cc2ccccc2)(c2ccccc2)N1C(=O)OC	10µM*	12.6µM*	.	?	4.3	.
O=C(Nc1ccc(N2CCOCC2)cc1)c1cnccn1	-5.1%	14.5%	?	-58.9%	?	2.24µM*
COc1ccc(CCNC(=O)N2c3ccccc3Sc3ccccc32)cc1	?	?	?	17.8µM*	?	?
CC(C)n1c(=O)c2ccccc2n1Cc1cn(Cc2ccccc2)nn1	-14.4%	-0.7%	.	-18.9%	25.1	.
COc1ccc(N2CCC(CNC(=O)Nc3ccc(C)c(C)c3)C2)cc1 (centres undefined)	-25.7%	-26.7%	-22.5%	-2.4%	10.8	0.6%
CC1(C)CC(=O)C2=C(C1)O[C@@]1(CCCCN3C(=O)c4ccccc4C3=O)Cc3c(ccc4ccccc34)[C@H]2O1	.	.	-26.8%[14.2 µM]	.	.	.
COc1ccc(CCn2c(C)cc(C(=O)CCl)c2C)cc1OC	.	.	.	20µM*	-100.2*	.
CC[C@]1(O)CC(O[C@@H]2CC(N(C)C)C(O)C(C)O2)c2c(cc3c(c2O)C(=O)c2c(O)ccc(O)c2C3=O)C1C(=O)OC (some centres undefined)	-1.8%	0.6%	.	-8.2%	.	.
Cc1cc(C)n2c(Nc3ccccc3)c(-c3ccc(C)o3)nc2n1	-14.2%	-17.8%	.	.	.	.
Cc1ccccc1NC1=C/C(=N\S(=O)(=O)c2cccs2)c2ccccc2C1=O	.	.	3.66µM*	10µM*	-106.2*	?
COc1ccc(OC)c(S(=O)(=O)N2CCc3ccccc32)c1	-21.3%	i	?	14.2%	3.9	8.3%
Cc1cccc(C)c1OCCOC(=O)c1n[nH]c2ccccc12	-17.6%	i	?	-6.2%	?	-27.3%[46.1 µM]
COc1ccccc1Nc1nc(-c2ccccc2O)nc2ccccc12	-9.1%	i	-8.7%[46.1 µM]	-8.9%	-69.5*	7.7%[46.1 µM]
Cc1ccc2c(c1)c1c(n2CC(O)CNC(CO)(CO)CO)CCCC1 (centres undefined)	-11.3%	i	.	-19.1%	.	.
COC(=O)c1ccc(CCc2cc(O)c(Br)cc2O)cc1	-4.8%	i	5.0%	-15.8%	16.7	-22.2%
CCCN1CCc2c(sc(NC(=O)c3ccc(S(=O)(=O)N4CCN(C(=O)OCC)CC4)cc3)c2C(N)=O)C1	.	.	.	-23.4%	-2.7	.
CCn1c(=O)c([N+](=O)[O-])c(NCCc2ccc(OC)c(OC)c2)c2ccccc21	-13.9%	-8.7%	?	22.4µM*	-71.8*	?
c1cc2c(cn1)cnc1cscc12	.	.	-3.7%	13.4%	-63.2*	5.5%
Cc1cccc(-n2ncc3c(N(C)C4CCCCC4)ncnc32)c1	-20.8%	i	.	17.8µM*	-78.1*	.
O=S(=O)(c1cccc(F)c1)N1CCN(Cc2cc3c(cc2Br)OCCO3)CC1	.	.	.	-28.5%	-14.4	.
C/C(=N\N1CCCCCC1)c1c(O)n(-c2ccc(C)cc2)c(=O)[nH]c1=O	-26.6%	i	?	5.6%	-36.9	?
O=C(CCS(=O)(=O)c1nc(-c2cccs2)cc(C(F)(F)F)n1)Nc1ccc(OC(F)(F)F)cc1	2.1%	-12.0%	?	-19.5%	37.7	?
COc1ccc(/C=C/C(=O)c2c(O)cc(C)oc2=O)c(OC)c1	42.8%	i	-7.3%	10.4%	-38.5	15.2%
COc1ccc(NC(=O)c2ccco2)cc1NC(=O)COc1ccccc1Cl	-8.7%[7.34 µM]	-9.6%[7.34 µM]	26.9%[46.1 µM]	?	-36.2	?
Oc1ccc(NCc2ccccc2OCc2ccc(Cl)cc2)cc1	-9.2%[7.34 µM]	1.9%[7.34 µM]	?	-10.4%	-71.6*	-14.9%[46.1 µM]
